From PubChem
JMJD2A Tudor: inhibitors of human JMJD2A Tudor domain; O75164; AlphaScreen JMJD2A-Tudor / H3K4me3 peptide binding; Potency, µM (doses to about 114 µM), actives largely listed as inhibitors; AID 504339; 390,000 compounds, 4.4% hits; also: nearly all actives have a fitted effect of over 50% in size
BAZ2B block: inhibitors of human BAZ2B bromodomain; Q9UIF8; AlphaScreen BAZ2B-H3K14Ac peptide displacement; Potency, µM (doses to about 114 µM), hits mostly inhibitors; 360,000 compounds, 4.4% hits; AID 504333; also: nearly all actives have a fitted effect of over 60% in size
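BAZ2B (50 nM) with biotin-H3(5-23)K14Ac peptide (50 nM) in PBS pH 7.4, 0.01% Tween-20, preformed 30 min, then compound 30 min at room temperature; top concentration 110uM. AlphaScreen streptavidin donor/nickel chelate acceptor beads (10 ug/mL final), 20 min dark, signal read.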
G9a inh: blocks human histone lysine methyltransferase G9a; G9a H3K9 monomethylation, AlphaScreen, 2 h; Potency, µM (doses to about 102 µM), most hits filed as inhibitors; 350,000 compounds, 8.8% hits; also: nearly all actives have a fitted effect of over 75% in size
Target sequence (Q96KQ7 913-1193 limits assumed): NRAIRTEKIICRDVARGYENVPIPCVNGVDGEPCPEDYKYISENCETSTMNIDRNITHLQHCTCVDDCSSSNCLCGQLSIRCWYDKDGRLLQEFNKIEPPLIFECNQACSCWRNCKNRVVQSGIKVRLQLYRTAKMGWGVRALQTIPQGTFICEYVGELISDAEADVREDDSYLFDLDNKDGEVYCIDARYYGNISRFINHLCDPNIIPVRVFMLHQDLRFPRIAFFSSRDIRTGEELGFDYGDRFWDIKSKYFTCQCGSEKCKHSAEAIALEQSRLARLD
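Chemiluminescent proximity detection of H3K9 monomethylation, read after 10 min bead incubation in the dark. Reaction: 20 nM G9a, 500 nM biotin-H3K9 peptide, 20 uM SAM cofactor, 2 h, room temperature, following 15 min enzyme-compound preincubation.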
Sfp inh: blocks B. subtilis Sfp PPTase activity; Biochemical Sfp PPTase activity, qHTS; Potency, µM, hits mostly inhibitors; Q9F4F7; 310,000 compounds, 3.5% hits;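 also: the enzyme is Sfp with the accession as filed and its product quenches rhodamine fluorescence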
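Step 1, compound plus 15 nM Sfp-PPTase, 15 min, room temperature. Step 2, add rhodamine-CoA (5 uM) and BHQ-2-YbbR (12.5 uM). Step 3, read 525/598 nm fluorescence at 0 and 30 min.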
L3MBTL1 block: inhibitors of human L3MBTL1. Q9Y468. AID 485360. 230,000 compounds, 0.66% hits. Potency, µM (titrated, usually from 57.1 µM), actives largely listed as inhibitors. AlphaScreen L3MBTL1–H3K9me1 peptide binding; also: nearly all actives have a fitted effect of over 60% in size
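Read-out is AlphaScreen signal from streptavidin donor and nickel chelate acceptor beads (10 ug/mL final each) bridging L3MBTL1 (50 nM) and biotinylated K9-monomethylated H3(1-15) peptide (75 nM), after 30 min compound exposure at room temperature.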
HP1b chromo inh: HP1-beta chromodomain-methylated histone interaction inhibition; AlphaScreen HP1-beta / biotin-H3K9me3 peptide binding; Potency, µM (series often up to 114 µM), hits mostly inhibitors; 390,000 compounds, 0.56% hits; AID 540317; also: nearly all actives have a fitted effect of over 70% in size
Target sequence (P83916 whole entry, looked up): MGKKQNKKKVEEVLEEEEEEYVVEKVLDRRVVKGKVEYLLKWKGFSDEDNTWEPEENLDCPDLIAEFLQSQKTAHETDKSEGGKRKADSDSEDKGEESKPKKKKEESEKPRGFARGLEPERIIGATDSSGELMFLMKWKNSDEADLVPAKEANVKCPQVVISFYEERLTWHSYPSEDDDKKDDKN
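HP1-beta protein (50 nM final) preincubated 30 min at room temperature with biotinylated H3(1-18)K9me3 peptide (50 nM) in PBS pH 7.4, 0.01% Tween-20, then compound added for 30 min. AlphaScreen streptavidin donor/nickel chelate acceptor beads (10 ug/mL final), 30 min dark, luminescence read.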
Hits are given with their value; – = inactive; ? = inconclusive; · = no result given; [ ] = dose if it differs, or a comment. Most compounds without a hit are left out; they make up all but 12% or so of the library. Calls follow the shape of the dose curve; as a rule, active = well fitted curve in the direction sought with a large enough effect; inconclusive = small, poorly fitted or top-dose-only effect, or another doubt; inactive = no such curve, though single readings can be large; an effect the other way counts as inactive or inconclusive.

SMILES	JMJD2A Tudor	BAZ2B block	G9a inh	Sfp inh	L3MBTL1 block	HP1b chromo inh
Cc1ccc2c(c1)C(c1ccc(F)cc1)N(C(=O)c1ccc(OC(C)C)cc1)CC(=O)N2 (stereo unspecified)	–	–	–	·	·	–
Cc1cc2oc(=O)cc(CN3CCCc4ccccc43)c2cc1C	–	–	8.91µM	–	–	–
Cc1ccccc1-c1nc2c(c(SCc3cccc(Cl)c3)n1)Cc1c(CO)cnc(C)c1O2	–	–	–	·	·	–
COc1ccc2c(c1)c1c(c(=O)n(-c3ccc(C)cc3)c(=O)n1CC(=O)N1CCCC1)n2C	–	–	–	·	·	–
CSc1nc(O)c(C(c2ccc(O)cc2)c2c(O)nc(SC)[nH]c2=O)c(=O)[nH]1	–	?	10µM	50µM	–	?
COC(=O)/C=C1/N/C(=N\c2nc(C)cc(C)n2)N(c2cccc(C)c2)C1=O	22µM	–	–	?	–	–
NC(=O)c1c(NC(=S)Nc2ccccc2)sc2c1CCCC2	?	–	6.3µM	56µM	–	–
COc1ccc(N2CCN(S(=O)(=O)CCNS(=O)(=O)c3ccccc3)CC2)cc1	–	–	14µM	·	–	–
CCOC(=O)c1c(C)[nH]c(C=Nc2ccc(OC)cc2)c1O	?	–	–	–	–	–
COc1cc(C(=O)NCC(c2ccc3c(c2)OCO3)N2CCOCC2)cc(OC)c1OC (stereo unspecified)	–	–	–	·	·	–
O=C(CSc1c2c(nc3ccc(Cl)cc13)CCCC2)N1CCN(c2ccc(Cl)cc2)CC1	–	·	–	·	·	–
O=C(CCCn1c(=O)c2cccn2c2ccccc21)NCCc1ccc(Cl)cc1	?	?	?	·	·	–
Cc1c(C(=O)N(Cc2ccc(N(C)C)cc2)Cc2ccco2)oc2cc(Br)ccc12	18µM	?	?	·	·	?
O=C(CSC1=NS(=O)(=O)c2ccccc21)Nc1ccccc1	–	?	7.9µM	13µM	·	–
Nc1nonc1C(=O)NCCN=Cc1cc(Cc2ccccc2)cc(Br)c1O	?	–	–	–	–	–
Cc1ccc(-c2ccc(=O)n(CC(=O)Nc3ccc(C(C)C)cc3)n2)cc1	–	–	–	·	·	–
Cc1ccc(CSc2nc3ccncc3[nH]2)cc1	–	–	–	–	·	–
COc1ccccc1Nc1nc(-c2sc(NC(=O)c3ccco3)nc2C)cs1	–	–	?	–	–	–
COC(=O)c1ccc(NC(=S)NNC(=O)CC(C)C)cc1	–	–	10µM	44.7µM	–	–
C=CCc1cc(Cl)ccc1OCCOCCNCCOC	10µM	70.8µM	?	–	–	?
COc1ccc(CC(=S)NCCc2ccccc2)cc1	–	–	–[0.501 µM]	14.1µM	–[2.29 µM]	?
CN(C)c1ccc(NC(=O)CN2CCc3ccccc3C2)cc1	50µM	40µM	13µM	–	·	?
CCc1ccccc1-n1c(SCC(=O)N2CCCC2)nnc1-c1ccccn1	?	56µM	–	–	–	–
O=C(COC(=O)c1cc2c(s1)CCCC2)Nc1ccc(Cl)cn1	–	–	?	–	–	–
Cc1cc(Nc2sc(C(=O)c3ccc(F)cc3)c(N)c2C(=O)Nc2ccc(F)cc2)ccc1Cl	?	?	?	·	·	–
SMILES	JMJD2A Tudor	BAZ2B block	G9a inh	Sfp inh	L3MBTL1 block	HP1b chromo inh
CCSc1ncc(Cl)c(C(=O)N(Cc2ccccc2)Cc2ccco2)n1	–	–	–	·	·	–
CC(CSc1n[nH]c(=S)s1)c1ccccc1 (stereo unspecified)	18µM	·	·	·	·	50µM
CC(=O)Nc1ccccc1Sc1ccccc1	–	–	–	–	–	–
CCOC(=O)C1CCN(S(=O)(=O)c2ccc3c4c2CC(=O)N4CC(C)S3)CC1 (stereo unspecified)	–	–	35.5µM	–	–	–
N#C/C(C(N)=O)=c1/ccc2c(c1)N1C3=C(CCCC3)CC3CCCCC31N=2 (stereo unspecified)	6.3µM	3.5µM	4µM	?	·	10µM
C=CCNc1nc(-c2sc(NC(C)=O)nc2C)cs1	–	–	17.8µM	–	·	–
CCc1ccc(C2C(C(=O)Nc3ccccc3OC)=C(C)Nc3nc(SCc4ccccc4)nn32)cc1 (stereo unspecified)	–	–	–	·	·	–
O=C(CS(=O)(=O)c1ccccc1)Nc1ncc([N+](=O)[O-])s1	–	–	?	–	·	–
COc1ccc(C(=O)Nc2ccccc2C(=O)Nc2ccncc2)cc1	–	?	44.7µM	–	·	–
CCN(C(=O)CSc1nc2ccccc2nc1Cc1cccc(OC)c1)c1cccc(C)c1	–	–	–	·	·	–
CCOCCCNC(=O)CN1C(=O)c2c(c3ccccc3n2C)C1c1ccc(OC)cc1 (stereo unspecified)	–	?	–	·	·	–
Cc1ccc(Cn2c(C)c(CNCCCc3ccccc3)c(C(=O)O)c2C)cc1	–	?	–	·	·	–
COc1ccc(CNc2nc(-c3cccc(C#N)c3)nc3ccccc23)c(OC)c1	·	·	–[0.501 µM]	–	·	·
Cc1ccnc(SCc2cc(=O)c(OC(=O)c3cccs3)co2)n1	–	–	–	–	·	–
CCN(CC)CCC(c1ccc(N(C)C)cc1)c1c(OC)cc(OC)c2c1OC(=O)CC2c1ccc(OC)cc1 (stereo unspecified)	16µM	·	·	–	·	?
CN1CCN(C(=S)c2ccc(-c3cc(Cl)ccc3Cl)o2)CC1	35µM	28µM	32µM	?	?	?
Cc1ccc(CNC(=O)CCC2CCCN(Cc3cccc4cccnc34)C2)o1 (stereo unspecified)	–	?	40µM	–	–	–
COC(=O)c1[nH]c2cc(C)ccc2c1NC(=O)CN1CCCc2ccccc21	?	45µM	?	?	–	–
O=C(CSc1nnc(CNC(=O)c2c(F)cccc2Cl)o1)Nc1cccc(F)c1	–	–	–	·	·	–
COc1cc(C2C(=O)N(C3CCCCC3)CC(=O)N2Cc2ccc(C)cc2)ccc1OC(C)C (stereo unspecified)	–	–	–	·	·	–
C=CCN(CC=C)CCCOc1ccc(C)cc1OC	0.32µM	25µM	25µM	–	–	?
COc1ccccc1N1CCN(C(=O)Cc2c(C(=O)O)c(C)cn2C)CC1	–	–	–	·	·	–
Cc1ccc(Nc2nc(=O)c3cc([N+](=O)[O-])ccc3s2)cc1	–	–	–	–	·	–
COc1ccc(N(C(=O)c2ccc(OC)c(OC)c2)S(=O)(=O)c2ccc(Cl)cc2)cc1	–	?	?	·	·	–
Cc1cccc(N2CCN(Cc3ccoc3)CC2)c1C	11µM	50µM	10µM	–	·	?
CCN(CC)Cc1oc(CO)cc(=O)c1O	?	32µM	13µM	–	1.1µM	?
COc1ccccc1-c1nccc(NCc2cccc(C)c2)n1	·	·	·	–	·	·
